# Experimental data taken from PubChem BioAssay (NCATS).
# Records with an inconclusive call do not appear. A number with no mark means an inactive call. Activity calls are given as the source filed them. Unless noted, calls come from the whole dose curve; as a rule, active = well fitted curve in the direction sought with a large enough effect in the repeat runs; inconclusive = weak or mixed curves; inactive = no such curve, though single readings can be large; an effect the other way counts as inactive or inconclusive.
# Biological target: Cytochrome P450 2D6 (Homo sapiens) (UniProt P10635)
# Assay: Cytochrome P450 family 2 subfamily D member 6 (CYP2D6) small molecule antagonists: luciferase biochemical (cell-free) qHTS assay (AID 1645840); note: nearly all actives have a fitted effect of over 55% in size
# Settings: P450-Glo CYP2D6 enzyme, luciferin luminescence, 1 h; series mostly up to 57.4 µM; activity change, negative = inhibition: at the top concentration
# How it was run: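 P450-Glo luminescent screen: recombinant CYP2D6 enzyme–proluciferin substrate mix preincubated with compound 10 min at room temperature, then NADPH regeneration added for 1 h at room temperature. Detection reagent added for 20 min; luciferin light read as relative luminescence units.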
# % is set by controls: 0 for no effect and ±100 for the full control effect; potency is the fitted concentration of half-maximal effect.
# Chain of Cytochrome P450 2D6 (Homo sapiens) (P10635 whole entry, looked up): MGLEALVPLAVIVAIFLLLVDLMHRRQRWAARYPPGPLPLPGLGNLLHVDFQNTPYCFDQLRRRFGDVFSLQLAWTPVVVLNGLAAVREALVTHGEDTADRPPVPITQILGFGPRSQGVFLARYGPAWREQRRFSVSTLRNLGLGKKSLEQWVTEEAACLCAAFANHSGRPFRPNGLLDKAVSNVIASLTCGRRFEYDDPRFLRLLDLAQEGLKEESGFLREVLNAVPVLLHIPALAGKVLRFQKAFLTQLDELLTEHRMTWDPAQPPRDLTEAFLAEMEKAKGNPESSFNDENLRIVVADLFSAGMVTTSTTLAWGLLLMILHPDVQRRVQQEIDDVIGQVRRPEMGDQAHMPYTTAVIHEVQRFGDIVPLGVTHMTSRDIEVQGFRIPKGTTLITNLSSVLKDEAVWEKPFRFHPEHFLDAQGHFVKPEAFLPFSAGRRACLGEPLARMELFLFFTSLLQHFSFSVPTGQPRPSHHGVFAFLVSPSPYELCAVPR
Compound,"activity change, negative = inhibition [%]",Potency
CNc1ccc2oc(C[C@H]3O[C@@]4(CC[C@H]3C)O[C@H](C(C)C(=O)c3ccc[nH]3)[C@H](C)C[C@H]4C)nc2c1C(=O)O (some centres not stated),1.66,–
O=C(CC1NCCC[C@H]1O)Cn1cnc2cc(Br)c(Cl)cc2c1=O (some centres not stated),8.5,–
CN(C)c1cc2c(cc1Sc1nc3c(N)nccc3n1CCNCC(C)(C)C)OCO2,–,952 nM (active)

# Biological target: Cytochrome P450 2C9 (Homo sapiens) (UniProt P11712)
# Assay: Cytochrome P450 family 2 subfamily C member 9 (CYP2C9) small molecule antagonists: luciferase biochemical (cell-free) qHTS assay (AID 1645842); note: nearly all actives have a fitted effect of over 55% in size
# Settings: P450-Glo CYP2C9 enzyme assay, luciferin luminescence; series mostly up to 57.4 µM; activity change, negative = inhibition: at the top concentration
# How it was run: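 Luminescence, after 20 min with luciferin detection reagent, reflected CYP2C9 turnover during a 1 h NADPH-driven reaction at 37C. Enzyme-substrate mix contained 0.4% bovine serum albumin and was preincubated with compound 10 min at room temperature.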
# Chain of Cytochrome P450 2C9 (Homo sapiens) (P11712 whole entry, looked up): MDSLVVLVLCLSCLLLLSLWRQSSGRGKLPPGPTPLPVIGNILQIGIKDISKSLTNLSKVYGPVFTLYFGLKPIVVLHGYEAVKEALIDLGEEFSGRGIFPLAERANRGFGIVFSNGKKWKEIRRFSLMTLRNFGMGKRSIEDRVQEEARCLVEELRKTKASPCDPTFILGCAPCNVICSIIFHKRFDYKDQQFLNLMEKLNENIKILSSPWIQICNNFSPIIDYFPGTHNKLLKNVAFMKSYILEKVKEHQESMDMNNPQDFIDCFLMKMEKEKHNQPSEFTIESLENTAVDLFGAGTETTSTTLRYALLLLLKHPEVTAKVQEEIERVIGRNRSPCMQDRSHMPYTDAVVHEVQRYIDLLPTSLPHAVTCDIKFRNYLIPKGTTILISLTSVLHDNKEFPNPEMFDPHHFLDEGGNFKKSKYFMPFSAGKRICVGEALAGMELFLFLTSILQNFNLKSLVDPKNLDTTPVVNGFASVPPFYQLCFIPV
Compound,"activity change, negative = inhibition [%]",Potency
c1cncc(OC[C@@H]2CCN2)c1,-1.99,–
O=C(CC1NCCC[C@H]1O)Cn1cnc2cc(Br)c(Cl)cc2c1=O (some centres not stated),-2.51,–
CN(C)c1cc2c(cc1Sc1nc3c(N)nccc3n1CCNCC(C)(C)C)OCO2,–,3790 nM (active)

# Tested on: not listed separately
# Assay: Primary qHTS for inhibitors of nuclear receptor binding SET domain protein 2 (NSD2) in an isogenic RCH-ACV NSD2 p.E1099K mutant (9B) (AID 1645876; active = well fitted curve in the direction sought with a large enough effect; an effect the other way counts as inactive or inconclusive; note: nearly all actives have a fitted effect of over 70% in size)
# Settings: RCH-ACV (leukaemia line) NSD2 E1099K (9B) viability, CellTiter-Glo, 72 h; series mostly up to 44.9 µM; activity change, negative = viability loss: at the top concentration
Compound,"activity change, negative = viability loss [%]",Potency
CCC(C)/C=C(C)/C=C/C1=CC2=C(Cl)C(=O)C(C)(OC(C)=O)C(=O)C2=CO1 (configuration not stated),-29.3,–
COC1CC(O[C@H]2CC[C@]3(C)C4CC[C@]5(C)[C@@H](C6=CC(=O)OC6)[C@@H](OC(C)=O)C[C@]5(O)C4CC[C@@H]3C2)OC(C)C1O (some centres not stated),–,224 nM (active)
C[C@H]1O[C@@H](O[C@H]2CC[C@]3(C=O)C4CC[C@]5(C)[C@@H](C6=CC(=O)OC6)CC[C@]5(O)[C@@H]4CC[C@]3(O)C2)C[C@@H](O)[C@@H]1O (some centres not stated),–,31.7 nM (active)
CC1=CC2OC3[C@H](O)C[C@@](C)([C@]34CO4)[C@@]2(CO)[C@H](O)C1=O (some centres not stated),–,1630 nM (active)
C=C1[C@@H](C)[C@H]2[C@H](Cc3ccccc3)NC(=O)[C@]23OC(=O)/C=C/C(=O)CCC[C@@H](C)C/C=C/[C@H]3[C@@H]1O,–,1450 nM (active)
COC1CC(O[C@H]2CC[C@@]3(C)C(CCC4C3CC[C@]3(C)[C@@H](C5=CC(=O)OC5)CC[C@]43O)C2)OC(C)C1O (some centres not stated),–,14.2 nM (active)
